test system: KIT; settings: concentration: 1 μM, replicates: in singlicate; n = 1
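Further: KINOMEscan kinase panel screen.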

Structure (SMILES)	%Inh
COc1cc2ncn(-c3cc(OCc4ccncc4)c(C(N)=O)s3)c2cc1OC [GSK336313]	18%
OCCCNc1nccc(-c2c(-c3cccc(C(F)(F)F)c3)nn3cc(C(F)(F)F)ccc23)n1 [GW630813]	2%
Cc1ccc(Oc2ccc(Nc3ncnc4cc[nH]c34)cc2C)cn1	16%
COc1cc(Nc2nccc(N3CCC(NC(=O)C(C)c4ccc(Cl)cc4)C3)n2)cc(OC)c1OC (centres unmarked) [GSK1379757]	2%
Nc1nc(N)c2nc(-c3ccccc3)[nH]c2n1 [SKF-12778]	21%
COc1cc(OC)cc(-c2cc3cnc(N)nc3nc2NC(=O)NC(C)(C)C)c1	0%
COc1cc2nccc(Nc3cccc(Oc4ccccc4)c3)c2cc1OC.Cl [GW284543]	15%
CCn1c(-c2ccoc2)nc2cnccc21 [SB-733887]	5%
CCn1c(-c2nonc2N)nc2ccccc21 [SB-693162/GW549034]	0%
COC(=O)c1c(-c2ccccc2)c2cc(C)ccc2c(=O)n1Cc1ccccc1	75%
CCCNC(=O)Nc1ccc(Oc2ncnc3ccn(C)c23)cc1	89%
COc1ccc(-c2coc3ccc(-c4nnc(SCc5cccc(C#N)c5)o4)cc23)cc1	21%
CCC(=O)c1c(-c2ccccc2)c2cc(Cl)ccc2c(=O)n1Cc1cc(S(C)(=O)=O)n(CC(F)F)n1	5%
CN1C(=O)C(Nc2ccccc2)=C(c2ccccc2)C1=O [SB-300079]	0%
